Laboratory results from PubChem BioAssay (NCATS).
Inconclusive results are not listed. Entries that show only a call come without a potency. Calls of active or inactive are those of the source. The call rests on the fitted dose curve.

Test: Primary qHTS for Vero E6 cytotoxicity: counterscreen for inhibitors of SARS-S pseudo-typed particle cell entry (AID 1479150)
Conditions: cell viability; series mostly up to 57.1 µM

Q: With `CC(C)C1CCC(C(=O)N[C@H](Cc2ccccc2)C(=O)O)CC1` (some centres not stated) as the molecule, how does the Potency read?
A: Its Potency is “inactive”.

Q: With `CN(C)CCOC(C)(c1ccccc1)c1ccccn1` (configuration not stated) as the molecule, how does the Potency read?
A: The Potency was “inactive”.

Q: For `Cc1onc(-c2ccccc2Cl)c1C(=O)N[C@@H]1C(=O)N2[C@@H]1SC(C)(C)[C@@H]2C(=O)O`, which Potency is on record?
A: Its Potency is “inactive”.

Q: For `CC(C(=O)O)c1cccc(C(=O)c2ccccc2)c1` (configuration not stated), which Potency is on record?
A: Its Potency is “inactive”.

Q: With `COC(=O)Nc1nc2ccc(C(=O)c3ccccc3)cc2[nH]1` as the molecule, how does the Potency read?
A: The Potency was “inactive”.

Q: Which Potency does the source give for `Cc1nc2n(c(=O)c1CCN1CCC(c3noc4cc(F)ccc34)CC1)CCC[C@H]2O` here?
A: Its Potency is “inactive”.

Q: Which Potency does the source give for `Cc1cc2c(s1)Nc1ccccc1N=C2N1CCN(C)CC1` here?
A: Its Potency is “inactive”.

Q: Which Potency does the source give for `COc1ccccc1OCC(O)CN1CCN(CC(=O)Nc2c(C)cccc2C)CC1` (configuration not stated) here?
A: The Potency was “inactive”.

Q: Which Potency does the source give for `Cc1cn([C@H]2C[C@H](N=[N+]=[N-])[C@@H](CO)O2)c(=O)[nH]c1=O` here?
A: Its Potency is “inactive”.

Q: Which Potency does the source give for `OCCN1C[C@H](O)[C@@H](O)[C@H](O)[C@H]1CO` here?
A: Its Potency is “inactive”.

Q: For `CC(c1cc2ccccc2s1)N(O)C(N)=O` (configuration not stated), which Potency is on record?
A: Its Potency is “inactive”.

Q: Which Potency does the source give for `Cc1ccc(C(=O)c2cc(O)c(O)c([N+](=O)[O-])c2)cc1` here?
A: The Potency was “inactive”.

Q: For `COc1ccc([C@@H]2Sc3ccccc3N(CCN(C)C)C(=O)[C@@H]2OC(C)=O)cc1`, which Potency is on record?
A: Its Potency is “inactive”.

Q: Which Potency does the source give for `CCCCS(=O)(=O)N[C@@H](Cc1ccc(OCCCCC2CCNCC2)cc1)C(=O)O` here?
A: The Potency was “inactive”.

Q: For `CC1(C)S[C@@H]2[C@H](NC(=O)[C@H](N)c3ccccc3)C(=O)N2[C@H]1C(=O)O`, which Potency is on record?
A: Its Potency is “inactive”.

Q: Which Potency does the source give for `CC(N)C12CC3CC(CC(C3)C1)C2` (configuration not stated) here?
A: The Potency was “inactive”.

Q: With `O=C(c1ccccc1)c1ccc2n1CCC2C(=O)O` (configuration not stated) as the molecule, how does the Potency read?
A: Its Potency is “inactive”.

Q: For `CCCCc1ncc(/C=C(\Cc2cccs2)C(=O)O)n1Cc1ccc(C(=O)O)cc1`, which Potency is on record?
A: Its Potency is “inactive”.

Q: For `CN1CCC[C@@H]1Cc1c[nH]c2ccc(CCS(=O)(=O)c3ccccc3)cc12`, which Potency is on record?
A: The Potency was “inactive”.

Q: With `CC(C)NC[C@@H](O)COc1ccc(CC(N)=O)cc1` as the molecule, how does the Potency read?
A: Its Potency is “inactive”.

Q: With `CC(=O)O[C@@]12CO[C@@H]1C[C@H](O)[C@@]1(C)C(=O)[C@H](O)C3=C(C)[C@@H](OC(=O)[C@H](O)[C@@H](NC(=O)OC(C)(C)C)c4ccccc4)C[C@@](O)([C@@H](OC(=O)c4ccccc4)[C@H]21)C3(C)C` as the molecule, how does the Potency read?
A: The Potency was “inactive”.

Q: With `Cc1ccnc2c1NC(=O)c1cccnc1N2C1CC1` as the molecule, how does the Potency read?
A: Its Potency is “inactive”.

Q: With `Cc1ccccc1C(=O)Nc1ccc(C(=O)N2CCCC(O)c3cc(Cl)ccc32)c(C)c1` (configuration not stated) as the molecule, how does the Potency read?
A: Its Potency is “inactive”.

Q: For `CCOc1ccccc1OCCN[C@H](C)Cc1ccc(OC)c(S(N)(=O)=O)c1`, which Potency is on record?
A: Its Potency is “inactive”.

Q: With `C=C(c1ccc(C(=O)O)cc1)c1cc2c(cc1C)C(C)(C)CCC2(C)C` as the molecule, how does the Potency read?
A: Its Potency is “inactive”.

Q: For `CN1CCN(C2=Nc3cc(Cl)ccc3Nc3ccccc32)CC1`, which Potency is on record?
A: The Potency was “inactive”.

Q: With `CN(C)CCc1c[nH]c2ccc(C[C@H]3COC(=O)N3)cc12` as the molecule, how does the Potency read?
A: The Potency was “inactive”.

Q: For `CNS(=O)(=O)CCc1ccc2[nH]cc(C3CCN(C)CC3)c2c1`, which Potency is on record?
A: Its Potency is “inactive”.

Q: For `CCCCc1nc(Cl)c(CO)n1Cc1ccc(-c2ccccc2-c2nn[nH]n2)cc1`, which Potency is on record?
A: The Potency was “inactive”.

Q: With `CCOC(=O)[C@H](CCc1ccccc1)N[C@@H](C)C(=O)N1Cc2cc(OC)c(OC)cc2C[C@H]1C(=O)O` as the molecule, how does the Potency read?
A: Its Potency is “inactive”.

Q: With `O=C1CCc2ccc(OCCCCN3CCN(c4cccc(Cl)c4Cl)CC3)cc2N1` as the molecule, how does the Potency read?
A: Its Potency is “inactive”.

Q: Which Potency does the source give for `CCC(=O)O[C@H]1[C@H](O[C@@H]2[C@@H](C)[C@H](O[C@H]3C[C@@](C)(OC)[C@@H](O)[C@H](C)O3)[C@@H](C)C(=O)O[C@H](CC)[C@@](C)(O)[C@H](O)[C@@H](C)C(=O)[C@H](C)C[C@@]2(C)O)O[C@H](C)C[C@@H]1N(C)C` here?
A: Its Potency is “inactive”.

Q: With `NC(=O)N1c2ccccc2CC(=O)c2ccccc21` as the molecule, how does the Potency read?
A: The Potency was “inactive”.

Q: Which Potency does the source give for `C[C@H]1O[C@H](O[C@H]2[C@H](O)[C@@H](O)[C@@H](O[C@H]3[C@H](O)[C@@H](O)[C@H](O)O[C@@H]3CO)O[C@@H]2CO)[C@H](O)[C@@H](O)[C@@H]1N[C@H]1C=C(CO)[C@@H](O)[C@H](O)[C@H]1O` here?
A: Its Potency is “inactive”.

Q: Which Potency does the source give for `CCC1C(=O)OCC1Cc1cncn1C` (configuration not stated) here?
A: The Potency was “inactive”.

Q: For `Cc1ccsc1C(=CCCN1CCC[C@@H](C(=O)O)C1)c1sccc1C`, which Potency is on record?
A: Its Potency is “inactive”.

Q: For `COC(=O)CCc1ccc(OCC(O)CNC(C)C)cc1` (configuration not stated), which Potency is on record?
A: Its Potency is “inactive”.
